Screening results deposited in PubChem by National Center for Advancing Translational Sciences (NCATS).
BLM helicase inh: blocks DNA unwinding by human BLM helicase | P54132 | recombinant BLM DNA unwinding, fluorescence dequenching | Potency, µM (top dose mostly 56.1 µM), without a hit: top-dose activity change, negative = inhibition, most hits filed as inhibitors | actives 0.2% (n = 350,000);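 also: plate controls were vehicle for no effect and no enzyme for full effect; nearly all actives have a fitted effect of over 35% in size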
LMNA splice mod: changes lamin A minigene splicing in HeLa cells; HeLa LMNA splicing GFP/RFP minigene ratio, 48 h; Potency, µM (doses to about 46.1 µM), without a hit: at the top dose ratio change, negative = inhibition, actives largely listed as inhibitors; actives 0.01% (n = 200,000); AID 1487; active = well fitted inhibition curve with a large enough effect in the signal ratio, with a control signal flat, not every such curve was filed as active; inconclusive = small, poorly fitted or top-dose-only effect, or effect the other way, or a change in a side signal; the % refers to the signal ratio
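S3 HeLa cells stably expressing lamin A-EGFP splicing minigene plus DsRed2, 600 cells/well, 48 h compound exposure at 37C. Laser-scanning cytometry; analysed as GFP (500-530 nm)/RFP (575-640 nm) total intensity ratio; 0.5% DMSO vehicle.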
GCN5L2 inh: GCN5L2 (KAT2A) acetyltransferase inhibition | actives 0.21% (n = 390,000) | GCN5L2 HAT assay, ThioGlo1 CoA-SH fluorescence | Potency, µM (highest dose often 58.9 µM), inactives show at the highest dose activity change, negative = inhibition, usual class: inhibitors | Q92830
Target sequence (Q92830 whole entry, looked up): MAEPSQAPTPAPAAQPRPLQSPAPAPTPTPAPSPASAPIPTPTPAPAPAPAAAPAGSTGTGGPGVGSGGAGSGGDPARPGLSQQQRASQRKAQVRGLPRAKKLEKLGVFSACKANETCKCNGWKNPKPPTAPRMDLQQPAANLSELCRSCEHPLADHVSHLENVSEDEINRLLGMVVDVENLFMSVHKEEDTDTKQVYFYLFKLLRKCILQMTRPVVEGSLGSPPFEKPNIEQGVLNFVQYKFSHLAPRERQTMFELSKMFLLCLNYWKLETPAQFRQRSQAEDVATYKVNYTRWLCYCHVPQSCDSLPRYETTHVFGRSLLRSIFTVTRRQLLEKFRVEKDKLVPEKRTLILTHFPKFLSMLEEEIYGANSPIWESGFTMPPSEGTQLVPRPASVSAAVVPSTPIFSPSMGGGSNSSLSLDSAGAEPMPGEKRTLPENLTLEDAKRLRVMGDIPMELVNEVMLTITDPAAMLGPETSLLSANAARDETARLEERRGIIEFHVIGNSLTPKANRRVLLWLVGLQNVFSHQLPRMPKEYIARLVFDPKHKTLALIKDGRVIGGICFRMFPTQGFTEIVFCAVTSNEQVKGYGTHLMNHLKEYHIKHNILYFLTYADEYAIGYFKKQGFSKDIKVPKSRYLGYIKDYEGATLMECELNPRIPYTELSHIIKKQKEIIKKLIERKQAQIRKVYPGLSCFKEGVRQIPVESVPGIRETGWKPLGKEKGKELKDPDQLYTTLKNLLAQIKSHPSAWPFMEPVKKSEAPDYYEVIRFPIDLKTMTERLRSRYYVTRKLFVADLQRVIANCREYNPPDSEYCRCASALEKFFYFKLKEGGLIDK
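Compounds, pin-transferred from DMSO stocks, meet 20nM GCN5L2 for 15 min before the reaction begins with H3(1-25) peptide (75uM) and acetyl-CoA (70uM). Thiol-reactive ThioGlo1 reports CoA release over 20 min at room temperature.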
RECQ1 inh-1: blocks DNA unwinding by human RECQ1; Potency, µM (series often up to 57.3 µM), for inactives: at the top dose activity, negative = inhibition, usual class: inhibitors; RECQ1 DNA unwinding, red fluorescence kinetic read; actives 0.54% (n = 240,000);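 also: plate controls were vehicle for no effect and no enzyme for full effect; nearly all actives have a fitted effect of over 30% in size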
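RECQ1T1 50 nM; forked duplex (20 bp + 30-nt ss tails) 200 nM, ATP 2 mM final; pH 8.0, 2 mM MgCl2, 2.5 ug/ml poly(dI-dC); 15 min compound preincubation; discontinuous kinetic read over 2 h at RT.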
APE1 inh: APE1 (human) endonuclease inhibition | actives 0.35% (n = 350,000) | Potency, µM (highest dose often 65.8 µM), for inactives: top-dose activity change, negative = inhibition, most hits filed as inhibitors | AID 2517 | P27695 | recombinant APE1, TAMRA/BHQ-2 abasic DNA cleavage fluorescence;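 also: plate controls were vehicle for no effect and reference inhibitor for full effect; nearly all actives have a fitted effect of over 55% in size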
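Activity was derived from the fluorescence gain between first and third kinetic reads (60 s intervals, ex 525/em 598 nm) after 50 nM THF-abasic TAMRA/BHQ-2 duplex was added to 0.75 nM APE1 preincubated 15 min with compound.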
TDP1 block: TDP1 (human) enzyme inhibition. Q9NUW8. recombinant TDP1, AlphaScreen DNA substrate cleavage. Potency, µM (titrated, usually from 130 µM), inactives show at the highest dose activity change, negative = inhibition, hits mostly inhibitors. actives 0.28% (n = 350,000); also: nearly all actives have a fitted effect of over 40% in size
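Steps: enzyme plus compound, 15 min RT; add biotin/phosphotyrosine-FITC oligonucleotide (15 nM final), react 5 min; add donor/acceptor beads (10 ug/ml final), 10 min; read AlphaScreen. Tdp1 at 1 nM final.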
RECQ1 inh conf: confirmation of human RECQ1 helicase inhibitors. shares compounds with RECQ1 inh-1. RECQ1 helicase DNA unwinding, fluorescence. Potency, µM (top dose mostly 229 µM), for the others: at the highest dose activity change, negative = inhibition, most hits filed as inhibitors. actives 28% (n = 610). AID 2708; also: nearly all actives have a fitted effect of over 45% in size
ADP FP counter: displaces ADP in a fluorescence polarization counter-screen for RECQ1 hits; AID 2711; ADP fluorescence polarization displacement counterscreen; Potency, µM (highest dose often 228 µM), for inactives: at the highest dose activity change, negative = inhibition, hits mostly inhibitors; actives 27% (n = 530); shares compounds with RECQ1 inh-1; also: nearly all actives have a fitted effect of over 45% in size
RECQ1 inh-2: confirmation of human RECQ1 helicase inhibitors | shares compounds with RECQ1 inh-1 | Potency, µM (top dose mostly 119 µM), for the others: top-dose activity, negative = inhibition, usual class: inhibitors | actives 15% (n = 1,100) | recombinant RECQ1 DNA unwinding, red fluorescence; also: nearly all actives have a fitted effect of over 50% in size
* marks the source's active call; other numbers are inactive results; i = inactive; ? = inconclusive; nt = no result shown; [ ] = another dose, or the depositor's remark. A selection: hits, their analogues and other compounds. The true share with any hit is near 0.9%. Unless noted, calls follow the shape of the dose curve; as a rule, active = well fitted curve in the direction sought with a large enough effect; inconclusive = small, poorly fitted or top-dose-only effect, or another doubt; inactive = no such curve, though single readings can be large; an effect the other way counts as inactive or inconclusive. Unless noted, % is scaled to controls: 0 for no effect and ±100 for the full control effect; potency is read from the fitted curve at half-maximal effect.

SMILES	BLM helicase inh	LMNA splice mod	GCN5L2 inh	RECQ1 inh-1	APE1 inh	TDP1 block	RECQ1 inh-2	others
Cc1cccc(N2CCN(C(=O)c3ccccc3NC(=O)C3CC=CCC3C(=O)O)CC2)c1 (configuration not stated)	-1.1%	-1.0%	?	i	-4.4%	3.5%	nt	RECQ1 inh conf=11.7%;ADP FP counter=-5.9%
C=C[C@@]1(C)CC[C@H]2C(=CC[C@@H]3[C@]2(C)CCC[C@@]3(C)C(=O)O)C1	-7.9%	nt	?	-12.6%	-7.4%	6.9%	nt
COc1cc(F)c(S(=O)(=O)N2CCCN(S(=O)(=O)c3ccc4c(c3)OCCO4)CC2)c(F)c1	nt	nt	nt	nt	nt	0.3%	nt
C[C@H]1Cc2c(-c3ccccc3)nc3c(c2CO1)CN(C(=O)NCc1ccco1)CC3	-0.7%[12.4 µM]	3.6%[9.22 µM]	nt	-6.5%[11.5 µM]	-3.5%[12.4 µM]	17.6%[12.3 µM]	nt
O=C(O)c1cccc(Cn2c(Cl)c(/C=N/NC(=O)c3cc4ccccc4cc3O)sc2=O)c1	8.91µM*	nt	?	4.47µM*	?	nt	nt	RECQ1 inh conf=?;ADP FP counter=7.5%[91.9 µM]
O=c1c2c3c(sc2[nH]c(=S)n1Cc1ccco1)CCC3	-29.8%	nt	?	12.6µM*	?	?	nt	RECQ1 inh conf=44.7µM*;ADP FP counter=?
C=CCn1c(=O)[nH]c2cc(C(=O)N3CCN(c4ccc(C(C)=O)cc4)CC3)ccc2c1=O	-24.6%	?	-10.0%	4.47µM*	-7.4%	-7.9%	?	RECQ1 inh conf=?;ADP FP counter=-1.8%[91.9 µM]
CCCc1cc(=O)oc2cc(OCC(=O)Nc3cc(C)on3)ccc12	-1.9%	-4.3%	-3.0%	i	18.6%	0.0%	nt
Cc1ccc(-c2csc(NC(=O)/C=C/c3ccco3)c2C(=O)O)cc1	?	11.2%[46 µM]	-22.3%	22.4µM*	?	nt	-29.7%	RECQ1 inh conf=?;ADP FP counter=-8.5%[91.9 µM]
CN(Cc1ccccc1)C(=O)CCNS(=O)(=O)c1ccc2c(c1)oc(=O)n2C	-6.7%	-17.3%	-21.5%	35.5µM*	?	-2.6%	?
COC/C=C/C1=CC2=CC(=O)C(C)(OC(=O)C3CCCC3)C(=O)C2=CO1 (configuration not stated)	3.3%	nt	14.5%	?	?	-0.6%	?
CC[C@H](C)[C@H](NC(=O)[C@H](Cc1ccc(O)cc1)NC(=O)[C@H](Cc1cnc[nH]1)NC(=O)[C@H](CCCNC(=N)N)NC(=O)[C@H](CC(C)C)NC(=O)[C@H](C)NC(=O)[C@H](CO)NC(=O)[C@H](Cc1ccc(O)cc1)NC(=O)[C@H](Cc1ccc(O)cc1)NC(=O)[C@H](CCCNC(=N)N)NC(=O)[C@H](C)NC(=O)[C@H](CCSC)NC(=O)[C@H](CC(=O)O)NC(=O)[C@H](CCC(=O)O)NC(=O)[C@H](C)NC(=O)[C@@H]1CCCN1)C(=O)N[C@@H](CC(N)=O)C(=O)N[C@@H](CC(C)C)C(=O)N[C@H](C(=O)N[C@H](C(=O)N[C@@H](CCCNC(=N)N)C(=O)N[C@@H](CCC(N)=O)C(=O)N[C@@H](CCCNC(=N)N)C(=O)N[C@@H](Cc1ccc(O)cc1)C(N)=O)[C@@H](C)O)[C@@H](C)CC	4.2%	nt	-9.1%	-3.8%	3.8%	12.1%	nt
O=C(O)c1ccc(C2NCC(c3ccccc3Cl)c3c2[nH]c2ccccc32)cc1 (configuration not stated)	-6.3%	?	17.5%	i	10.3%	8.2%	nt
O=C(CN1CCN(S(=O)(=O)c2ccc(F)cc2)CC1)c1ccc(O)c(O)c1	1.9%	nt	-13.7%	39.8µM*	3.98µM*	5.4%	-10.9%
Cc1cccc(N(C(=O)c2ccc(Cl)cc2)C2CS(=O)(=O)CC2OC(=O)c2ccc(Cl)cc2)c1 (configuration not stated)	-7.2%	?	1.2%	?	7.6%	1.0%	-11.3%
O=C1CCc2cc(S(=O)(=O)Nc3ccc(Cl)c(Cl)c3)ccc2N1	nt	nt	nt	nt	nt	1.2%	nt
COc1ccc(C2=Nn3c(nnc3-c3ccccc3C(F)(F)F)SC2)cc1OC	nt	nt	nt	nt	-11.9%	nt	nt
O=[N+]([O-])c1ccc(Nc2nc(Cl)nc(NCCO)n2)cc1	0.2%	nt	0.1%	-0.5%	9.0%	7.7%	nt
CCOC(=O)CSc1nc2sc(C(=O)O)c(C)c2c(=O)[nH]1	1.1%	-5.5%	-0.4%	-11.3%	-11.9%	3.1%	nt
O=C(CNC(=O)c1ccccc1Cl)OC(C(=O)Nc1cc(C(F)(F)F)ccc1Cl)c1ccccc1 (configuration not stated)	nt	nt	nt	nt	nt	-3.2%	nt
Cc1c(C)c2cc(Cl)c(O)c(CN3CCCC(C)C3)c2oc1=O (configuration not stated)	-10.5%	2.9%	?	-4.0%	0.1%	5.5%	nt
N#Cc1nc(NCCCCO)nc(Nc2ccccc2)n1	-2.6%	nt	nt	-0.4%	-11.9%	9.7%	nt
Cc1ccc(S(=O)(=O)N2CC=C(c3c(C)n(C)c4ccccc34)CC2)cc1	-8.7%	?	-2.3%	-15.7%	0.3%	5.8%	nt
Cc1ccc(-c2csc(NC(=O)C3=NN(c4ccccc4)C(=O)CC3)n2)cc1	-5.8%	?	-9.1%	?	9.3%	3.4%	-13.3%
O=C(O)c1cccc(Cn2c(Cl)c(/C=N/NC(=O)c3cccc(O)c3)sc2=O)c1	1.6%	nt	-23.5%	i	-2.2%	7.1%	nt
SMILES	BLM helicase inh	LMNA splice mod	GCN5L2 inh	RECQ1 inh-1	APE1 inh	TDP1 block	RECQ1 inh-2	others
NC(=O)c1sc2nc(-c3ccco3)ccc2c1N	-7.3%	?	-12.6%	11.2µM*	?	?	-16.6%
O=C(N/N=C/c1ccncc1)c1cc2c(ccc3ccccc32)o1	1.4%	-12.6%	27.1%	-14.7%	12.6%	nt	nt
Nc1ccc(C(=O)O)c(O)c1 (tested in a mixture with another compound)	-3.6%	nt	nt	-2.5%	-0.2%	20.3%[56.1 µM]	nt
Nc1c(S(=O)(=O)O)cc(Nc2ccc(Cl)cc2)c2c1C(=O)c1ccccc1C2=O	?	nt	28.2µM*	31.6µM*	?	28.5%	50.1µM*
Cc1ccc(C)c2[nH]c(=O)c(CN(Cc3ccc4c(c3)OCO4)Cc3nnnn3Cc3ccco3)cc12	-16.7%	10.2%	-6.6%	22.4µM*	?	4.4%	-12.7%
CC(C)(C)c1ccc(C(=O)OCC(=O)Nc2sc3c(c2C#N)CCC3)cc1	-5.2%	-2.0%	-2.0%	-3.7%	2.1%	0.0%	nt
COc1cccc(C2c3c(ncn(-c4ccccc4Cl)c3=N)Oc3ccc4ccccc4c32)c1 (configuration not stated)	nt	nt	nt	nt	nt	3.8%	nt
COc1cc(C2NCC(c3ccc(Cl)cc3Cl)c3c2[nH]c2ccccc32)cc(OC)c1OC (configuration not stated)	-14.0%	?	-9.6%	?	-5.2%	5.5%	-22.5%
O=C(COC(=O)c1cc(-c2ccco2)nc2ccccc12)NCc1ccccc1	-7.6%	17.1%	-9.6%	-5.4%	-0.6%	-3.5%	nt
CCOc1ccc(C(=O)Nc2cc(-c3nc4ccccc4[nH]3)ccc2Cl)cc1[N+](=O)[O-]	?	6.6%	0.7%	?	?	nt	56.2µM*
Cc1cccc(C(=O)NCC(=O)OCC(=O)c2ccc3ccccc3c2)c1	nt	nt	nt	nt	nt	-0.2%	nt
